HP1b binding inh: blocks HP1-beta chromodomain binding to methylated histone tails. P83916. AlphaScreen HP1-beta / biotin-H3K9me3 peptide binding. Potency, µM (series often up to 114 µM), inactives show top-dose activity change, negative = inhibition, hits mostly inhibitors. 390,000 tested, 0.56% active. AID 540317; further: nearly all actives have a fitted effect of over 70% in size
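HP1-beta protein (50 nM final) preincubated 30 min at room temperature with biotinylated H3(1-18)K9me3 peptide (50 nM) in PBS pH 7.4, 0.01% Tween-20, then compound added for 30 min. AlphaScreen streptavidin donor/nickel chelate acceptor beads (10 ug/mL final), 30 min dark, luminescence read.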
G9a inh: G9a (human) methyltransferase inhibition | Q96KQ7 | G9a H3K9 monomethylation, AlphaScreen, 2 h | Potency, µM (highest dose often 102 µM), inactives show at the highest dose activity, negative = inhibition, most hits filed as inhibitors | 350,000 tested, 8.8% active; further: on the % scale 0 is the no-effect control and ±100 the full control effect; nearly all actives have a fitted effect of over 75% in size
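G9a (20 nM) was preincubated 15 min with compound, then reacted 2 h at room temperature with 500 nM biotin-H3K9 peptide and 20 µM SAM. Monomethyl-H3K9 detected by AlphaScreen using anti-H3K9me1 antibody.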
Sfp PPTase inh: inhibitors of Bacillus subtilis Sfp phosphopantetheinyl transferase; Q9F4F7; AID 1490; Biochemical Sfp PPTase activity, qHTS; 310,000 tested, 3.5% active; Potency, µM, without a hit: largest response in the series, negative = inhibition, usual class: inhibitors;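 further: the enzyme is Sfp with the accession as filed and its product quenches rhodamine fluorescence; 0% = enzyme reaction without inhibitor and -100% = no enzyme wells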
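Buffer: 50 mM Hepes-Na pH 7.6, 10 mM MgCl2, 0.01% Nonidet P-40, 0.01% BSA. Enzyme 15 nM, pre-exposed to compound 15 min; substrates then added and fluorescence change tracked over 30 min.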
JMJD2A Tudor: blocks the human JMJD2A Tudor domain. O75164. AlphaScreen JMJD2A-Tudor / H3K4me3 peptide binding. Potency, µM (highest dose often 114 µM), without a hit: at the highest dose activity change, negative = inhibition, actives largely listed as inhibitors. 390,000 tested, 4.4% active; further: on the % scale 0 is the no-effect control and ±100 the full control effect; nearly all actives have a fitted effect of over 50% in size
Target sequence (O75164 whole entry, looked up, the tested form may be a part): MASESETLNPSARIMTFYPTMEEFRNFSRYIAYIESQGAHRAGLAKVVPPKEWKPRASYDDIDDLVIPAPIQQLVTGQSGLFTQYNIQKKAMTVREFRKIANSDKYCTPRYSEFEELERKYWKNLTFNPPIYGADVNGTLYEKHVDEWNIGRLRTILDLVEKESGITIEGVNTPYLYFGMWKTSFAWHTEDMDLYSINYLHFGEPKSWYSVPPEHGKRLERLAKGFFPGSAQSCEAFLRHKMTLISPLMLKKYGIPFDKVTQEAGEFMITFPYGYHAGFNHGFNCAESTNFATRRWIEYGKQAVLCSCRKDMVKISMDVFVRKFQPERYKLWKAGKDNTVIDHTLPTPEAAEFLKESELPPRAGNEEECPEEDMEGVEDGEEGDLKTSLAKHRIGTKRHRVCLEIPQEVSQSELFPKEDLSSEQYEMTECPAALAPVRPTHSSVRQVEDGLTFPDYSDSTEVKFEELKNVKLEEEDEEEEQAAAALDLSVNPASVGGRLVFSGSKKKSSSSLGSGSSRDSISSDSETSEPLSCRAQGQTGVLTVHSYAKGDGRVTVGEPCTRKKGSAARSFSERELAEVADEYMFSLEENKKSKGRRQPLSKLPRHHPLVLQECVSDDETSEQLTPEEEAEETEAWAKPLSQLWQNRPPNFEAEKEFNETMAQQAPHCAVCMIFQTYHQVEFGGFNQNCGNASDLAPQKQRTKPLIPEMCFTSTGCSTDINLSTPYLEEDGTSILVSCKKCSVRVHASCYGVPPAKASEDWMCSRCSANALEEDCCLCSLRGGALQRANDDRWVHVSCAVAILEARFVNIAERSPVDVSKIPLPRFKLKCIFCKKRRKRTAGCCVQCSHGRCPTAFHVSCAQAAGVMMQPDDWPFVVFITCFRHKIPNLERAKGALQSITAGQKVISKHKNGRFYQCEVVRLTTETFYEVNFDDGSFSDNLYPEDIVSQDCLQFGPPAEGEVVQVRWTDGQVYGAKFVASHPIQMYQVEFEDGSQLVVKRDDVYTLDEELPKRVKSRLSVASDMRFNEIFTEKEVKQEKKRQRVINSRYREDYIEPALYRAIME
BAZ2B block: blocks human BAZ2B. AlphaScreen BAZ2B-H3K14Ac peptide displacement. Q9UIF8. 360,000 tested, 4.4% active. AID 504333. Potency, µM (series often up to 114 µM), without a hit: at the top dose activity change, negative = inhibition, usual class: inhibitors; further: on the % scale 0 is the no-effect control and ±100 the full control effect; nearly all actives have a fitted effect of over 60% in size
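Inhibition is scored as reduced AlphaScreen emission. The BAZ2B/b-H3(5-23)K14Ac complex (50 nM each) in PBS pH 7.4, 0.01% Tween-20 meets compound (up to 110 uM) for 30 min at RT before bead addition.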
Starred values were filed as active, the others as inactive; [ ] = dose if it differs, or a comment. In the library only some 12% were active in any assay of this set; here they are far more common. The call rests on the fitted dose curve; in most records, active means well fitted curve in the direction sought with a large enough effect; inconclusive means small, poorly fitted or top-dose-only effect, or another doubt; inactive means no such curve, though single readings can be large; an effect the other way counts as inactive or inconclusive. Potency means the concentration at half of the fitted maximal effect.

Screening CC(=O)c1cccc(OCC(=O)c2cc(C)n(-c3cc(C)on3)c2C)c1 returned HP1b binding inh -20%, G9a inh 50µM*, Sfp PPTase inh -8%, JMJD2A Tudor -24% and BAZ2B block inconclusive.
For CCCOc1ccc(C(=O)NNC(=S)NC(=O)CC)cc1 the results were HP1b binding inh 21%, G9a inh 8.9µM*, Sfp PPTase inh -26%, JMJD2A Tudor 32µM* and BAZ2B block 14%[57.1 µM].
Screening CN(c1ncc(C(F)(F)F)cc1Cl)N1C(=O)c2cccc(N)c2C1=O returned HP1b binding inh 71%, Sfp PPTase inh -20%, JMJD2A Tudor 9% and BAZ2B block -9%.
`Cc1oc2c(O)c(O)ccc2c(=O)c1-c1ccc(Cl)cc1` gave HP1b binding inh 17%, G9a inh 5µM*, Sfp PPTase inh -18%, JMJD2A Tudor -29% and BAZ2B block inconclusive.
CCC1(OC(=O)CN(C)C)C(=O)OCc2c1cc1n(c2=O)Cc2cc3c(N)cccc3nc2-1 (stereo not given) was read as HP1b binding inh -10% and JMJD2A Tudor 16µM*.
For CCOC(=O)C1CCN(C(=O)COC(=O)c2oc3ccc(OC)cc3c2C)CC1 the results were HP1b binding inh 24%, G9a inh 8%[2.33 µM], JMJD2A Tudor -9% and BAZ2B block 7%.
Screening NC(=O)c1ccsc1NC(=O)CS(=O)(=O)c1ccccc1 returned HP1b binding inh 41%, G9a inh -3%, JMJD2A Tudor -9% and BAZ2B block 8%.
`COc1ccc(CC(=O)N/N=C/C=C/c2ccc3c(c2)OCO3)cc1OC` gave HP1b binding inh 30%, Sfp PPTase inh 1%, JMJD2A Tudor -14% and BAZ2B block inconclusive.
Screening COc1cc(CNCc2cccc(OC)c2OC)cc(OC)c1 returned HP1b binding inh inconclusive, G9a inh 34%[0.501 µM], Sfp PPTase inh -1%, JMJD2A Tudor 25µM* and BAZ2B block 50%.
For CC(C)(C)C(=O)NC(=S)Nc1ccc(Cc2ccncc2)cc1 the results were HP1b binding inh -15%, G9a inh 35µM*, Sfp PPTase inh -2%, JMJD2A Tudor inconclusive and BAZ2B block -35%.
For CN1Cc2sccc2C(c2ccc(O)c(O)c2)C1 (stereo not given) the results were G9a inh 8.4µM*.
For Cc1ccc(NC(=O)Nc2c(C)n(C)n(-c3ccccc3)c2=O)cc1C the results were HP1b binding inh inconclusive, G9a inh -23%, Sfp PPTase inh 5%, JMJD2A Tudor 14µM* and BAZ2B block -16%.
Screening O=C(COC(=O)Cc1ccccc1F)Nc1ccc2c(c1)OCO2 returned HP1b binding inh 26%, G9a inh -8%, Sfp PPTase inh 8%, JMJD2A Tudor -17% and BAZ2B block -15%.
Screening CCCCOc1ccc(Nc2cc(Cl)ccc2C(=O)O)cn1 returned HP1b binding inh -30%, G9a inh 30%[0.501 µM], Sfp PPTase inh 10%, JMJD2A Tudor inconclusive and BAZ2B block 71µM*.
`Cc1nnsc1NC(=O)OCC(C)(C)C` gave HP1b binding inh 17%, G9a inh 50µM*, Sfp PPTase inh 5%, JMJD2A Tudor -9% and BAZ2B block 5%.
For Nc1c(C(=O)NC2CCCCC2)c2nc3ccccc3nc2n1/N=C/c1ccco1 the results were G9a inh 19%[59 µM] and Sfp PPTase inh -4%.
Screening CCc1[nH]c(=S)c(C#N)c2c1CCCC2 returned HP1b binding inh inconclusive, G9a inh 3.2µM*, Sfp PPTase inh inconclusive, JMJD2A Tudor 14µM* and BAZ2B block -19%.
For CCOc1ncccc1C(=O)N1CCN(c2cccc(C)c2C)CC1 the results were HP1b binding inh 7%, G9a inh 22%, Sfp PPTase inh 8%, JMJD2A Tudor -12% and BAZ2B block -1%.
Screening CN1/C(=C/C2CC(=O)N(c3ccc([N+](=O)[O-])cc3)C2=O)C(C)(C)c2ccccc21 (stereo not given) returned HP1b binding inh -3%, G9a inh inconclusive, Sfp PPTase inh 45µM*, JMJD2A Tudor inconclusive and BAZ2B block inconclusive.
Screening Cc1cccc2sc(NNC(=O)c3ccc(S(=O)(=O)N4CCc5ccccc5C4)cc3)nc12 returned HP1b binding inh -15%, G9a inh 40µM*, Sfp PPTase inh inconclusive, JMJD2A Tudor 8.9µM* and BAZ2B block 4µM*.
For S=c1[nH]nc(-c2ccc(Cl)cc2)n1Cc1ccccc1 the results were HP1b binding inh 6%, G9a inh 1.4µM*, Sfp PPTase inh -3%, JMJD2A Tudor inconclusive and BAZ2B block -6%.
For COCCCNC(=S)N(CCCO)Cc1cc2cc3c(cc2[nH]c1=O)OCCO3 the results were HP1b binding inh 41%, G9a inh -10%, Sfp PPTase inh 4%, JMJD2A Tudor -19% and BAZ2B block -29%.
For COc1ccc(CCNC(=O)CSc2ccc3nnc(CCNC(=O)c4ccccc4)n3n2)cc1OC the results were HP1b binding inh 21%, Sfp PPTase inh 1%, JMJD2A Tudor -14% and BAZ2B block -9%.
Screening COc1cnc(-c2ccccn2)nc1Oc1ccc(F)cc1F returned HP1b binding inh 44%, G9a inh 5%, Sfp PPTase inh 11%, JMJD2A Tudor -32% and BAZ2B block 40µM*.
For O=C(O)c1ccc2c(c1)C(=O)N(CCc1ccc(O)cc1)C2=O the results were G9a inh 9%[12.7 µM], Sfp PPTase inh 18%, JMJD2A Tudor -2% and BAZ2B block 0%.
COc1ccc2c(c1OC)C(=O)OC2Nc1nc(-c2cc3ccccc3oc2=O)cs1 (stereo not given) was read as HP1b binding inh 37%, G9a inh inconclusive, Sfp PPTase inh -21%, JMJD2A Tudor 5% and BAZ2B block 17%.
Screening Cc1csc(NC(=O)CSc2nc3ccccc3c3c2CCCC3)n1 returned HP1b binding inh -9%, G9a inh 28µM*, Sfp PPTase inh -8%, JMJD2A Tudor -31% and BAZ2B block -11%.
Screening Cn1cc(S(=O)(=O)NC2CCCC2)c(=O)n(C)c1=O returned HP1b binding inh 18%, G9a inh 1%, JMJD2A Tudor -9% and BAZ2B block 11%.
`Cc1nc(CCNC(=O)CC2C(=O)NCCN2Cc2ccccc2F)sc1C` (stereo not given) gave HP1b binding inh -3%, G9a inh 45µM*, Sfp PPTase inh -8%, JMJD2A Tudor 1% and BAZ2B block -14%.
For C/C=C(\C)C(=O)Nc1cccc(C2=NOC3(C2)C[C@H](C(N)=O)N(C(=O)c2cc([N+](=O)[O-])cc([N+](=O)[O-])c2)C3)c1 (stereo not given in full) the results were HP1b binding inh 24%, G9a inh -7%[59 µM], Sfp PPTase inh 8%, JMJD2A Tudor -20% and BAZ2B block -16%.
Screening Cc1ccc2[nH]c(=O)c(NC(N)=S)nc2c1 returned HP1b binding inh 12%, G9a inh inconclusive, Sfp PPTase inh -19%, JMJD2A Tudor -25% and BAZ2B block 2%.

Source: PubChem (National Center for Advancing Translational Sciences (NCATS))
